From the OligoGym collection

Target: SSR4
Experiment: pooled miR-30 sensor sort-seq; sequence = guide strand
Conditions: shRNA
Also: reference of the scale not given here.

Sequence | sensor-assay potency score (higher = more potent)
TCGTCGAAGAATCTAACCTCAT | -1.5
TCTCAGTGGAAATGACAGCGTC | -0.63
TAGTAGGAAGGGGTGATCTGGG | -0.671
TAACCTCATAGGTGCCTGCGTG | -0.73
TGACTGTAAACAGAGGCGGGAT | -0.672
AAGTAGTAGATCACAAGGCCGA | -0.597
AATCTAACCTCATAGGTGCCTG | -0.709
TAGATCACAAGGCCGATCGCCG | -0.829
AAGAATCTAACCTCATAGGTGC | 0.237
TATTCCTCTGAGCCTTCCTGAG | -1.63

Target: SSTR1
Experiment: as above
Conditions: shRNA

Sequence | sensor-assay potency score (higher = more potent)
TATCATTTATGTATTATCCTAA | -0.0617
TAAGGTGATCTTGCGCTCCGAG | 0.115
TTTAGGATGTAGATGTTGGTGG | -0.196
TGAGTTGTTAATGAGTTCGTGA | -0.0506
TTGGAAGTCTTCCACACTGTAG | -0.86
TTGGTCTTTGAAAACGCGCAGT | -0.784
TTTTGAGATACACTGGAGCAGG | -0.72
TTAGATCTTTCTCAAGTCCAAC | -1.71
TTCAATAGTGATTTTAACCATT | -0.629
TAGATGACCATAGAGTTCCCAC | -0.705
TAAACAAGAAAATAACTTCTTA | -0.323
TAAATTTGTATCCTCTTAGAAG | -1.31

Target: SSU72
Experiment: as above
Conditions: shRNA

Sequence | sensor-assay potency score (higher = more potent)
ATAAACATTGGGCTTGTCGGGA | -0.564
TTTGAAATCATAAACATTGGGC | 0.0382
TAGAGTTCTTTGTCTTTCCTAA | -0.0441
TTCTGGAATCTTTCTGGCCGGG | -0.713
TCATACACTCTCTCTTCGCAAG | -1.24
AAGAAGATCATTGTACATCTGG | 0.705
ATGAACAACAGGAAGCTCCAGA | -0.247
TTTCCTAAGAAGATCATTGTAC | 0.179
TAAACATTGGGCTTGTCGGGAG | -0.587
AACTTTGTAATCAATATCCTGC | 0.0512
TCGTTCTCCATGTCTTCCGTGT | -0.416
TTGTACATCTGGTCATATGTGG | 0.225

Target: SSX3
Experiment: as above
Conditions: shRNA

Sequence | sensor-assay potency score (higher = more potent)
TTGAACCTGATTCCCACGGTTA | -0.528
ATATCATGTTAATCTTCTCAGA | -1.24
TATTACGCATGAAAGATGGGAG | 0.05
TATCATGTTAATCTTCTCAGAG | -0.0343
TTTGTATCTTCTCTGGTATTTG | -1.22
TTGTATCTTCTCTGGTATTTGA | -1.1
